PubChem BioAssay (NCI)
About 83,000 compounds went through this panel and 20% of them were active in at least one assay; those are over-represented in the sample as a whole.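 The test compound was applied at a single concentration to cells in 96-well plates for 48 hours, and percent growth was recorded.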 Values without a mark were called inactive. Activity calls are given as the source filed them. The calls were made as follows: active = growth percent below 10; inactive = the rest.

Tests used:
Assay in all cases: NCI-60 one-dose screen, 48 h (100 = growth as untreated, 0 = no growth, -100 = all killed)
Conditions in all cases: 10 µM unless noted
T-47D breast = test system: T-47D breast
BT-549 breast = test system: BT-549 breast
MDA-MB-435 melanoma = test system: MDA-MB-435 melanoma
SW-620 colon = test system: SW-620 colon
MCF7 breast = test system: MCF7 breast
HCT-116 colon = test system: HCT-116 colon
HCC-2998 colon = test system: HCC-2998 colon
MDA-MB-468 breast = test system: MDA-MB-468 breast
KM12 colon = test system: KM12 colon

Row | SMILES | growth (T-47D breast) | growth (BT-549 breast) | growth (MDA-MB-435 melanoma) | growth (SW-620 colon) | growth (MCF7 breast) | growth (HCT-116 colon) | growth (HCC-2998 colon) | growth (MDA-MB-468 breast) | growth (KM12 colon)
1 | CCc1ccccc1-c1nc(CN[C@@H]2C[C@@H]3C[C@H]([C@H]2C)C3(C)C)c(C)o1 | -60.3% (active) | -89.7% (active) | -79.5% (active) | -43.5% (active) | -84.4% (active) | -82.4% (active) | -83.9% (active) | -83.4% (active) | –
2 | COc1cc(/C=N/NC(=O)c2ccc(OCc3nc4ccc(C)cc4[nH]3)cc2)cc(OC)c1OC | 35.1% | 45.4% | 49.1% | 40.7% | 38.2% | 21.2% | 65.5% | 41.5% | –
3 | O=C(Nc1nc2ccc([N+](=O)[O-])cc2s1)Nc1ccccc1F | -5.6% (active) | -13.8% (active) | 12.7% | 16.6% | -0.503% (active) | 3.1% (active) | 23.8% | -15.4% (active) | –
4 | Cc1cc(=O)oc2cc(OCC(O)CNN3C(=O)c4cccc5c(N6CCN(C)CC6)ccc(c45)C3=O)ccc12 (stereo not drawn) | 109% | 113% | 56.9% | 84.3% | 88.6% | 93.5% | 101% | 108% | –
5 | Cc1ccc(-c2cc(-c3ccccc3)[nH]c(=O)c2C#N)cc1 | 73.5% | 88.5% | 107% | 97.8% | – | 94.3% | 114% | – | 91.2%
6 | O=C1Nc2cc(-c3ccc(NS(=O)(=O)c4ccc(F)c(Cl)c4)cc3)ccc2/C1=C/c1ccc[nH]1 | 14.7% | 19.7% | 55.1% | 33.9% | – | 12% | 17.1% | – | –
7 | CS(=O)(=O)Nc1cncc(-c2ccc3ncnc(NCc4ccccc4)c3c2)c1 | 3.96% (active) | 2.92% (active) | 55.1% | 38.9% | – | 19.1% | 45.9% | – | –
8 | CS(=O)(=O)Nc1cc(-c2ccc3ncnc(Nc4ccc(OCc5cccnc5)c(Cl)c4)c3c2)cnc1Cl | -39% (active) | -55.6% (active) | -9.37% (active) | 6.78% (active) | – | -71.6% (active) | -60.4% (active) | – | 10.8%
9 | COc1cc(/C=N/NC(=O)c2ccc(OCc3nc4ccc(Cl)cc4[nH]3)cc2)cc(OC)c1OC | 7.17% (active) | 22.9% | 37.7% | 40.8% | – | 22.8% | 61.2% | 43.4% | 43.3%
10 | CC[C@]12C=CCN3CC[C@@]4(c5ccc(OC)cc5N(C)[C@H]4[C@@](O)(C(=O)OC)[C@@H]1OC(=O)CCC[P+](c1ccc(OC)cc1)(c1ccc(OC)cc1)c1ccc(OC)cc1)[C@@H]32 | -61.4% (active) | -96.6% (active) | -76.9% (active) | -82.4% (active) | – | -68.8% (active) | -89.7% (active) | -92.1% (active) | -65.3% (active)
11 | OC1CCC(Cn2c(C(F)(F)F)cc3c(Cl)ncnc32)CC1 (stereo not drawn) | 82% | -37.7% (active) | 8.29% (active) | 38.8% | 91% | 1.57% (active) | -94% (active) | 9.1% (active) | –
12 | O=C(N/N=C/c1ccoc1)c1[nH]c2ccc(Br)cc2c1-c1ccccc1 | -74.7% (active) | -90.3% (active) | -96% (active) | -83.6% (active) | – | -75.8% (active) | -100% (active) | -88.5% (active) | -25.4% (active)
13 | COc1cc(CNC(=O)C[C@H](C)CCC=C(C)C)ccc1OCc1cn(-c2ccccc2Cl)nn1 | 9.14% (active) | 28.2% | 66.5% | 80.2% | 40.6% | 49.7% | 91.9% | 28.5% | –
14 | Nc1nn2c(-c3cc4cc(Br)ccc4oc3=O)ccnc2c1N=Nc1ccc(Br)cc1 | 29.2% | 40.7% | 69.5% | 43.2% | – | 16.2% | 39.2% | – | 51.7%
15 | Cn1cc(-c2cc(N)n3nc(-c4c[nH]c5ccc(Cl)cc45)cc3n2)c2cc(Br)cnc21 | -50% (active) | -16.1% (active) | -80.8% (active) | -79.1% (active) | – | -74.3% (active) | -99% (active) | -93.6% (active) | -68.8% (active)
16 | CCCn1c(NC(=O)c2cccc(C(N)=O)c2)nc2ccc(CN3CCCCC3)cc21 | 107% | -48% (active) | 93.1% | 109% | – | 6.73% (active) | 107% | 109% | 24%

Row | SMILES | growth (T-47D breast) | growth (BT-549 breast) | growth (MDA-MB-435 melanoma) | growth (SW-620 colon) | growth (MCF7 breast) | growth (HCT-116 colon) | growth (HCC-2998 colon) | growth (MDA-MB-468 breast) | growth (KM12 colon)
17 | CC(=O)c1c2c(c3ccc4c5ccccc5ccc4n13)C(=O)c1ccccc1C2=O | 92.5% | 113% | 98.3% | 107% | 58% | 102% | 94.3% | 84.2% | –
18 | COc1ccc2[nH]c(O)c(N=Nc3nc(-c4ccc(C#N)cc4)cs3)c2c1 | 54.7% | 63.2% | 67.3% | 63.3% | 69.8% | 31.8% | 90.8% | 77.5% | –
19 | CN(C)c1nc(NCCNS(=O)(=O)c2ccc(C3=Nc4c(N)nc(N)nc4NC(c4ccc(Cl)cc4)C3)cc2)nc(N2CCOCC2)n1 (stereo not drawn) | 43% | – | 60.1% | 82.8% | 22.4% | 30.9% | 39.3% | 6.95% (active) | 52.9%
20 | COc1ccc(C2=Nc3c(N)nc(N)nc3NC(c3ccc(Oc4nc(Nc5ccc(F)cc5)nc(N(C)C)n4)c(OC)c3)C2)cc1 (stereo not drawn) | 70.3% | – | 81.9% | 76.6% | 38.8% | 44.2% | 80.1% | 8.9% (active) | 74.9%
21 | Cn1cc(-c2cc3nc(-c4cn(C)c5ncccc45)cc(N)n3n2)c2cc(F)ccc21 | 37.8% | – | 83.1% | 61% | 68.2% | 10.2% | 39.8% | 7.65% (active) | 61.8%
22 | Nc1cc2ccccc2c(=O)n1NC(=O)c1ccc(Br)cc1 | 94.8% | – | 103% | 98.4% | 74.6% | 95.1% | 97.5% | -54.9% (active) | 92.7%
23 | CCc1ccccc1NC(=O)N/C(N)=N/c1nc2ccccc2s1 | 55.8% | -12% (active) | -46.7% (active) | 21.3% | – | -26.2% (active) | 3.52% (active) | -21.2% (active) | -3.54% (active)
24 | COc1ccc(N=Nc2c(N)nn3c(N)c(C#N)c(-c4ccccc4)nc23)cc1 | 16.4% | -16.7% (active) | 62.5% | 66.2% | – | 20.2% | 65.2% | 31.7% | 45%
25 | Cn1cc(Nc2ncnc(-c3ccc(N4CCCC4)c(C#N)c3)n2)cn1 | 84.9% | 76.1% | 8.16% (active) | 57.6% | – | 51.2% | 68.6% | 16.7% | 55.2%
26 | CCN1C(=O)N(CC)C2NNC(Sc3c(C(=O)O)c4ccccc4n(CC(C)C)c3=O)=NC21 (stereo not drawn) | 72.5% | – | -51% (active) | 30.5% | 8.53% (active) | 9.94% (active) | 18.7% | 7.22% (active) | 21.4%
27 | COC(=O)c1cc(C(=O)CBr)n2c1ccc1c3ccccc3ccc12 | 57.7% | – | 74.9% | 55.4% | 6.75% (active) | 35.6% | 62.5% | 48.8% | 84%
28 | CC1=C(C(=O)Nc2ccccc2)C(c2ccc3ccccc3c2)n2c(nc3ccccc32)N1 (stereo not drawn) | 91.8% | – | 53.9% | 9.24% (active) | 9.9% (active) | -36.4% (active) | 52.3% | 17.9% | 69.4%
29 | O=C(NC(=S)N1CCN(c2ncnc3c2cnn3-c2ccccc2)CC1)c1ccc(F)cc1 | 66.6% | – | 77.2% | 76.6% | 52.4% | 55.1% | 99.1% | 66.7% | 79.7%
30 | O=C(c1ccc(Cl)cc1)C1[C@H](c2ccccc2Cl)[C@@H](c2ccccc2)NC12C(=O)Nc1ccc(Br)cc12 (stereo partly drawn) | -83.4% (active) | – | -93.4% (active) | -84.1% (active) | -48.7% (active) | -98.9% (active) | -94.2% (active) | – | -51.8% (active)
31 | COc1cc(NC(=O)C(C)C)ccc1C(=O)NC(=S)Nc1ccc(S(N)(=O)=O)cc1 | 99.5% | – | 106% | 107% | 101% | 106% | 116% | 123% | 100%
32 | COc1ccc2[nH]c(O)c(N=NC(=O)c3ccc4nc(-c5ccc(Cl)cc5)[nH]c4c3)c2c1 | 13.5% | – | 81.2% | 82.6% | 24.5% | 51.4% | 64.6% | -48.3% (active) | 78.6%
